Screening data (PubChem BioAssay)
mcGAS inh = cyclic GMP-AMP synthase inhibitors, mouse, primary biochemical chemiluminescence. Q8C6L5. recombinant cGAS, Kinase-Glo ATP depletion luminescence. inhibition, % at 12.5 µM. 0.15% of 160,000 active
hcGAS lum = Primary biochemical luminescence assay for human cyclic GMP-AMP synthase inhibitors; inhibition, % at 12.5 µM; 0.081% of 290,000 active; recombinant h-cGAS, ATP depletion, Kinase-Glo luminescence; Q8N884
Target sequence (Q8N884 whole entry, looked up): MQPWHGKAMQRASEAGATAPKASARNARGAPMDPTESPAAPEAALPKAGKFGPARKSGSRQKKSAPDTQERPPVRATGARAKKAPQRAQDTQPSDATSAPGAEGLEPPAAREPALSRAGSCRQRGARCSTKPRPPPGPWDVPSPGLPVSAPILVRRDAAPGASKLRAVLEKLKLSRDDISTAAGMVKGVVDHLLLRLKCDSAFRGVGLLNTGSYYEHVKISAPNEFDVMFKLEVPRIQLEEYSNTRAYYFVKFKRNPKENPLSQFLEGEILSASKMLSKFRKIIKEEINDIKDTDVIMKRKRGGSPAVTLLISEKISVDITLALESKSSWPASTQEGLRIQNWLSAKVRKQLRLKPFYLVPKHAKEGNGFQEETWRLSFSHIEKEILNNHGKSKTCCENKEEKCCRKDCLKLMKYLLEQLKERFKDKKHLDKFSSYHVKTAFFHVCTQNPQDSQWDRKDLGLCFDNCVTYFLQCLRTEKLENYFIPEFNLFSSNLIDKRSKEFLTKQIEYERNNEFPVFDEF
NPYLR7 ag = agonists of mosquito NPYLR7 receptor, primary screen, cell-based, Aedes aegypti, calcium fluorescence, mosquito biting behavior; Aedes aegypti neuropeptide Y-like receptor 7 (NPYLR7); activation, % at 10 µM; 0.15% of 270,000 active; HEK293T NPYLR7/Galpha15, GCaMP6s calcium fluorescence; AID 1259423, 2018; in the data active = activation above about 40%
Numbers stand for hits; 0 = inactive; - = not tested or not shown; + = active, no number; ! = not confirmed by another sample. Rows were chosen to be rich in hits. Some 0.3% of all compounds tested hit in one or more screens of this group. Rule as the data show it, unless noted: active = inhibition above about 40%; inactive = the rest.

SMILES | mcGAS inh | hcGAS lum | NPYLR7 ag
Fc1cc(F)cc(C2C=C(c3ccco3)Nc3ncnn32)c1 (stereo unspecified) | - | 0 | 78
NC(=O)NN=Cc1cc(Br)cc(Br)c1O | - | 0 | 0
Nc1c2ccccc2nc2ccccc12 (tested in a mixture with another compound) | - | 55 | 0
Cc1cc(CN2CCC3(CC2)CC(O)CCO3)n(C)n1 (stereo unspecified) | 0 | 0 | -
O=c1cc(-c2ccccc2)[nH]n1-c1nc2ccccc2s1 | 0 | 55 | 0
CC(C)(C)c1nnc2sc(SCC(=O)NC3CCCCC3)nn2c1=O | - | 0 | 0
O=C(O[C@@H]1Cc2c(O)cc(O)cc2O[C@@H]1c1cc(O)c(O)c(O)c1)c1cc(O)c(O)c(O)c1 | - | 73! | 0
O=C(Nc1nnc(SCc2cc(F)cc(F)c2)s1)C1CC1 | 0 | 0 | 0
N=C1/C(=C/c2cccs2)C(=O)N=C2SC(Cc3ccccc3)=NN12 | - | 0 | 0
CC(C)c1ccc(CC(=O)N2CCC2(C)C(=O)NS(=O)(=O)c2ccccc2)cc1 (stereo unspecified) | - | 0 | 0
CC(=O)Nc1sc2c(c1-c1nc3ccccc3s1)CCN(Cc1ccccc1)C2 | 0 | 0 | 197
CN(NC(=O)C1CCCCC1C(=O)N1CCC(C#N)(c2ccccc2)CC1)c1ccccc1 (stereo unspecified) | 0 | 0 | 0
Brc1cc2c(cc1CSc1nnnn1C1CC1)OCCO2 | - | 0 | 0
COc1cccc(-c2cc(C(=O)N(CCC(=O)NCCC3CCCN3C)CC(C)C)no2)c1 (stereo unspecified) | - | + | 0
O=C1C2CCCN2C(c2ccccc2Cl)N1c1nccs1 (stereo unspecified) | 0 | 0 | 0
O=C(OCN1C(=O)c2ccccc2C1=O)c1ccccc1 | - | 0 | 0
O=C(NCCn1ncc2c(N3CCCCCC3)ncnc21)c1cc2ccccc2o1 | 0 | 0 | 0
C[n+]1ccn2c3c(c4cc(C5CCCCC5)ccc42)CCCc31 | - | 0 | 0
Cc1cc(Cl)ccc1N1CCN(C(=O)C2CCCC2)C(C)C1=O (stereo unspecified) | 0 | 0 | 0
CCCC(C)(C)NC(=O)c1cc(=O)[nH]c2c(Br)cccc12 | 0 | 0 | 0
Cc1cccc(CN(CCN2CCOCC2)Cc2cccn2Cc2cccc(C)c2)c1 | 0 | 0 | -
COc1cc(C=C(C#N)S(=O)(=O)c2ccc(Cl)cc2)cc2c1OCCO2 | - | 0 | 0
Cc1nn2c(=O)[nH]c(SCC(=O)NCCc3ccccc3)nc2c1-c1ccccc1 | 0 | 0 | 0
O=c1c(C=NC2CC2)c(-c2ccccc2)[nH]n1-c1nc2ccccc2s1 | 0 | 60 | 0
CN(Cc1cccnc1)C1CCN(CCc2ccccn2)CC1 | - | 0 | 0
SMILES | mcGAS inh | hcGAS lum | NPYLR7 ag
COc1ccc(N2CCN(c3ncnc4c3cnn4CCNC(=O)CC(C)C)CC2)cc1 | 0 | 0 | 0
CCOc1cc(C=C(C#N)C(=O)OC(C)C)cc(Cl)c1O | - | 0 | 0
COCCOc1ccc(NS(=O)(=O)c2cn(C)c(Cl)n2)cn1 | - | 0 | 99
Cc1ccc2c(=O)c3ccccc3n(CCCN)c2c1C | - | 71 | 0
COC(=O)c1nc2n(n1)-c1ccccc1S(=O)(=O)N2 | - | 57 | 0
Cc1ccc(Cl)cc1NC(=O)Cn1c2ccccc2c(=O)c2ccccc21 | - | 0 | 0
O=C(NCC1CCOC1)N1CCN(Cc2ccc(Cl)s2)CC1 (stereo unspecified) | - | 0 | 0
CC(=O)Nc1sc2c(c1-c1nc3ccccc3s1)CCN(C(C)=O)C2 | - | 0 | 0
COc1ccc(/C=C2\SC(=S)N(c3ccc(C(=O)O)cc3)C2=O)cc1OC | 0 | 0 | 0
CCOC(=O)Cc1c(C)n2nc(C)cc2[nH]c1=O | - | 58 | 0
Nc1c(S(=O)(=O)O)cc(Nc2cccc3ccccc23)c2c1C(=O)c1ccccc1C2=O | - | 0 | 0
COCCN1C(=O)/C(=C/c2ccc(O)c(OC)c2)SC1=S | - | 0 | 0
Cn1c(/C(C#N)=C/c2ccc(N3CCOCC3)o2)nc2ccccc21 | - | 0 | 126
O=c1cc(-c2ccccc2)[nH]n1-c1c(F)c(F)c(F)c(F)c1F | 0 | 0 | 0
COc1cc(/C=C2\SC(=S)N(C(CC(=O)O)C(=O)O)C2=O)ccc1O (stereo unspecified) | 0 | 0 | 68
CC(C)(C)c1ccc(-c2nc3ccc(Cl)cn3c2NCc2ccccc2)cc1 | 0 | 0 | 0
COCCN(CCc1nc(-c2cccc([N+](=O)[O-])c2)no1)CC(O)COC (stereo unspecified) | 0 | 0 | 0
O=C(NC1CCCN(Cc2ccccc2)C1)c1cn(Cc2ccccc2F)nn1 (stereo unspecified) | - | 0 | 0
CCOc1ccc(/C=C2N=C(/C=C/c3ccccc3)OC/2=O)cc1 | - | 0 | 66
COc1cc(C=NNC(=O)c2ccccc2O)cc(Br)c1O | - | 0 | 0
COc1cc(/C=C2\SC(=S)N(c3cccc(C(=O)O)c3)C2=O)ccc1O | 0 | 0 | 52
COc1ccc(-c2[nH]n(-c3nc4ccccc4s3)c(=O)c2C=NCCN2CCOCC2)cc1 | - | 0 | 0
COc1ccc(Cl)cc1CS(=O)CCC(=O)Nc1ccccc1 (stereo unspecified) | - | 0 | 0
CCn1c(C)ccc(C(=O)N2CC(c3ccncc3)C2)c1=O | 0 | 0 | 0
CCN1CCc2c(sc(NC(=O)C3=COCCO3)c2-c2nc3ccccc3s2)C1 | - | 0 | 60
SMILES | mcGAS inh | hcGAS lum | NPYLR7 ag
Cc1oc(-c2cccs2)nc1CN(C)C1CCCc2ccccc21 (stereo unspecified) | - | 0 | 0
COc1cc(C=C(C#N)C(=O)OC(C)C)cc(Cl)c1O | - | 0 | 83
COC(=O)c1cccc(NCN2C(=O)c3ccc(Br)cc3C2=O)c1 | 0 | 0 | 0
Cc1cccc(Oc2cc(N3CCC(Cc4ccccc4)CC3)ncn2)c1 | 0 | 0 | 0
CC(C)c1nc(NC(=O)CS(=O)(=O)C2CCCC2)n(C)n1 | - | 0 | 0
CCCc1[nH]n(-c2ccc(Cl)cc2)c(=O)c1/C=C1\NC(=O)N(Cc2ccc(C)cc2)C1=O | 0 | 0 | 45
COc1ccc(CNC(=O)c2sc3nc4c(c(C(F)(F)F)c3c2N)CN(C(C)=O)CC4)cc1 | - | 0 | 0
O=C(CCN(c1nc(-c2ccco2)nc2ccccc12)C1CCCCC1)NCc1ccccc1 | 0 | 0 | 0
COc1ccc(OCC2CN(C(=O)c3ccc(OC(F)F)cc3)CCO2)cc1 (stereo unspecified) | - | 0 | 0
CCCc1[nH]n(-c2ccc(Cl)cc2)c(=O)c1/C=C1\NC(=O)N(Cc2cccc(C)c2)C1=O | 0 | 0 | 0
Oc1cc(O)c2c(c1)O[C@H](c1ccc(O)c(O)c1)[C@H](O)C2 | - | 0 | 0
COc1ccccc1C1CN(CC(=O)N[C@H]2CCCCNC2=O)Cc2ccccc2O1 (stereo partly specified) | - | 0 | 0
O=C(O[C@@H]1Cc2c(O)cc(O)cc2O[C@@H]1c1ccc(O)c(O)c1)c1cc(O)c(O)c(O)c1 | - | 49 | 0
Cc1csc(N2C(=N)SCC2=O)n1 | 0 | 42 | 0
N#CC(C(=O)/C=C/c1nccs1)C(=O)Nc1cccc(Cl)c1Cl (stereo unspecified) | - | 46 | 0
COc1ccc(N2CCN(C(=O)c3cccc(CSc4nc(Cl)cc(N5CCC(C(C)=O)(c6ccccc6)CC5)n4)c3)CC2)cc1 | 0 | 0 | -
CC(C)NCC(O)c1cc(O)cc(O)c1 (stereo unspecified) | 0 | 0 | 0
CC(=O)N1CCc2c(sc(NC(=O)C3=COCCO3)c2-c2nc3ccccc3s2)C1 | - | 0 | 0
